Results on 47 molecules are retold here after PubChem BioAssay AID588342 (National Center for Advancing Translational Sciences (NCATS), 2011).

Among all 360,000 compounds or so, about 25,000 (6.9%) were called active. About 9% were inconclusive and are not listed. Calls come from the whole dose curve; as a rule, active = well fitted inhibition curve with a large enough effect; inconclusive = small, poorly fitted or top-dose-only effect; inactive = flat fitted curve, though single readings scatter. The entries come from a sample that favours actives as a whole. Entries that show only a call come without a potency.
Potency is the fitted concentration of half-maximal effect.

Luciferin 4-monooxygenase (Photinus pyralis), sequence (P08659 whole entry, looked up): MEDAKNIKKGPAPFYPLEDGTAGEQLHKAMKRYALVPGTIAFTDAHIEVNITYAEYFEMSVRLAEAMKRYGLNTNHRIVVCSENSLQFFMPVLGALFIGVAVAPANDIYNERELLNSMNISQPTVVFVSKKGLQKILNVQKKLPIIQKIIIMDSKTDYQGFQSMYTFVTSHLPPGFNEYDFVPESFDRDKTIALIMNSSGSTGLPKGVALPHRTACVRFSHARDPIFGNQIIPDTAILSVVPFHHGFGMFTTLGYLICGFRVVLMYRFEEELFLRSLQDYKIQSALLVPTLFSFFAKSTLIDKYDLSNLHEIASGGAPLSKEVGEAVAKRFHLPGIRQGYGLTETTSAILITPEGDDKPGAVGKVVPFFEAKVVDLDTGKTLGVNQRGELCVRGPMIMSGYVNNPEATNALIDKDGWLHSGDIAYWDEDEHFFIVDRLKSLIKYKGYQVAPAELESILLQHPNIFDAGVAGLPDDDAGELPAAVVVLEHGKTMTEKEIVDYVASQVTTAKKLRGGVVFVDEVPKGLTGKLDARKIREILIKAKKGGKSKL

For this experiment, the target named is Luciferin 4-monooxygenase (Photinus pyralis) (UniProt P08659). As to the kind of experiment: qHTS profiling assay for firefly luciferase inhibitor/activator using purifed enzyme and Km concentrations of substrates (counterscreen for miR-21 project). Note: nearly all actives have a fitted effect of over 55% in size. The settings on record: purified FLuc, luminescence inhibition; series mostly up to 57.5 µM. The essentials:
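Purified P. pyralis luciferase, 10 nM final, with Km-level 10 uM D-luciferin and 10 uM ATP in 50 mM Tris acetate pH 7.5, 10 mM Mg acetate, 0.01% Tween-20, 0.05% BSA; 6-point qHTS titration about 60 µM downward; luminescence read.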
As to `Cc1ccccc1N1CCN(Cc2nc(Cc3ccccc3F)no2)CC1`, the Potency entry is “inactive”. On to `O=C(NC(Cc1c[nH]c2ccccc12)C(=O)N/N=C/c1ccc(Br)cc1)c1cccs1` (configuration not stated), for which the Potency entry is “inactive”. As for `CCOc1ccc(NC(=O)COc2ccc(C(=O)N3CCC(C(N)=O)CC3)cc2OC)cc1`, the Potency entry is “inactive”.

Take `Cc1nc(SCC(=O)NC2CCCCC2C)c(C#N)c(C)c1C` (configuration not stated): the Potency result is “inactive”. Take `Cc1ccc(Nc2nc(N3CCOCC3)nc(N3CCOCC3)n2)cc1Cl`: the Potency entry is “inactive”. Take `COc1cccc(-c2nnc3n(CCc4ccccc4)c(=O)c4ccccc4n23)c1O`: the Potency entry is “inactive”. For `Cc1ccc(CCNC(=O)c2ccc(CNS(=O)(=O)c3ccc(C)cc3)cc2)cc1`, the Potency entry was “inactive”. For `Cc1ccc(C(=O)N/C(=C/c2ccco2)C(=O)NCCc2c[nH]c3ccccc23)cc1C`, the Potency is 10.7 µM (active). For the molecule `COc1cc(C(=O)Nc2cc(C(F)(F)F)ccc2-n2cncn2)cc(OC)c1OC`, the Potency result was “inactive”. As to `CC(OC(=O)c1ccc(NS(=O)(=O)c2ccc3[nH]c(=O)[nH]c3c2)cc1)C(=O)Nc1cccc(Cl)c1Cl` (configuration not stated), the Potency result was “inactive”.

For the molecule `CC(C)(C)NC(=O)NCc1ccco1`, the Potency result is “inactive”. On to `CS(=O)(=O)N(CC(=O)N1CCOCC1)c1ccc2c3c(cccc13)CC2`, for which the Potency result is “inactive”. Regarding `CN(c1ccccc1)S(=O)(=O)c1cccc(NC(=O)Cc2ccc(Cl)cc2)c1`, the Potency entry was “inactive”.

As for `CCc1cccc(NC(=O)CN(C)S(=O)(=O)c2ccc3[nH]c4c(c3c2)CCCC4)c1`, the Potency result is “inactive”. For the molecule `COc1ccc(C(=O)NC(=S)NC2CCCCC2)cc1`, the Potency is 15.1 µM (active). For the molecule `O=C(CS(=O)(=O)c1cccc2nsnc12)N1CCN(c2cccc(Cl)c2)CC1`, the Potency result is “inactive”.

As to `COc1ccc(S(=O)(=O)N2CCN(C(C)C(=O)Nc3ccc(C(C)C)cc3)CC2)cc1` (configuration not stated), the Potency result is “inactive”. As for `CC(C)c1ccc(C2C(C(=O)c3ccco3)=C(O)C(=O)N2CC2CCCO2)cc1` (configuration not stated), the entry is “inactive”; as for `COc1ccc(-n2nc(C(=O)Nc3cc(OC)c(OC)c(OC)c3)c3ccccc3c2=O)c(OC)c1`, “inactive”. For `COC(=O)C1=C(C)NC(=O)/C1=C/c1ccc(CNS(=O)(=O)c2ccc(C)cc2)o1`, the Potency result was “inactive”.

Take `COc1ccc(/C=C2\SC(=O)N(CCC(=O)NCCCn3ccnc3)C2=O)cc1`: the Potency is 13.5 µM (active). As for `CCOCCCNC(=O)c1c(NC(=O)Cc2coc3ccc(C)cc23)sc2c1CCC2`, the entry is “inactive”; as for `O=C(Cc1cccs1)Nc1nnc(SCc2ccc(F)cc2)s1`, “inactive”; as for `O=C(CNC(=O)c1cccnc1)N/N=C/c1cc(Br)c(O)c(Br)c1`, “inactive”. For the molecule `CCCN(CCC)CCNC(=O)c1ccc2c(c1)NC(=O)C(CS(=O)(=O)Cc1cccc(Br)c1)N2` (configuration not stated), the Potency result is “inactive”. Consider `CCOC(=O)NC(=O)/C(C#N)=C\c1ccccc1`, for which the Potency entry was “inactive”. Turning to `CCOC(=O)c1c(NC(=O)/C(C#N)=C/c2ccccc2)sc2c1CCC2`, the Potency entry is “inactive”. Under `CCN(CC)S(=O)(=O)c1ccc(Cl)c(C(=O)NCCN2CCOCC2)c1` stands “inactive”; under `CSc1oc(-c2cccs2)nc1S(=O)(=O)c1ccc(Br)cc1`, “inactive”.

On to `CC(C)OCCCNC(=O)CNC(=O)c1cccs1`, for which the Potency result is “inactive”. `CC1=NN(C(=O)CCCc2ccccc2)C(O)(C(F)(F)F)C1` (configuration not stated): the Potency result was “inactive”. As for `Cc1cc(C)cc(OCC(=O)Nc2c(C(=O)c3ccccc3)oc3ccccc23)c1`, the entry is “inactive”; as for `COc1ccc(Cl)cc1S(=O)(=O)N1CCC(c2ccncc2)CC1`, “inactive”.

In the case of `COc1cccc(OC)c1C(=O)Nc1nnc(C(C)C)s1`, the Potency entry was “inactive”. Take `O=C1N=C(N2CCOCC2)S/C1=C\C=C/c1ccccc1`: the Potency was 10.7 µM (active).

For `Cn1c(=O)[nH]c(=O)c2c1nc(CN1CCN(c3ccccc3F)CC1)n2CCc1ccccc1`, the Potency result was “inactive”. Regarding `C[C@@H](NC(=O)[C@@H]1Cc2ccccc2CN1)C(=O)NC1CCCC1`, the Potency entry was “inactive”. On to `COc1ccc(-c2c(C#Cc3ccccc3)c3ccccc3n2C)cc1`, for which the Potency was 12 µM (active).

Turning to `COc1cc(/C=C2/C(=O)ON=C2C)ccc1OCc1ccccc1F`, the Potency was 6.75 µM (active). As for `O=C(CSc1nnc(N2CCOCC2)n1-c1cccc(F)c1)N1CCN(c2ccccn2)CC1`, the entry is “inactive”; as for `CCN(CC)CCN1C(=O)C(=O)/C(=C(/O)c2cnn(-c3ccccc3)c2C)C1c1cccs1` (configuration not stated), 21.3 µM (active). With `COC(=O)c1ccc(NC(=O)c2cc(S(=O)(=O)N3CCC(C)CC3)cn2C)cc1`, the Potency result was “inactive”. Under `CC(=O)N(C)c1ccc(NC(=O)C(F)(F)F)cc1` stands “inactive”; under `Cc1c(C(=O)NCc2ccccc2)cnn1-c1ccccc1`, “inactive”; under `Cc1occc(=O)c1OCc1ccc(F)cc1`, “inactive”. For `COc1ccc2nc(/N=C(\N)NC(=O)Nc3ccccc3)nc(C)c2c1`, the Potency is 26.9 µM (active).

Turning to `CC1(C(=O)OCC(=O)Nc2ncc(Cl)cc2Cl)CC1(Cl)Cl` (configuration not stated), the Potency entry was “inactive”.
